Details in all cases: mRNA level, 48 h; actives raise or lower the signal
Read-out in test [1]: growth arrest and DNA damage 45 (GADD45B), GADD45B (gene 4616)
Briefly: LTEA_HepaRG_GADD45B: Life Technologies and Expression Analysis (LTEA) Assay for growth arrest and DNA damage 45 (GADD45B) using HepaRG (AID 2283461). The method, boiled down:
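Differentiated HepaRG cells, plated 48 h then switched to serum-free induction medium, were exposed 48 h in duplicate to eight half-log concentrations from 100 uM in 0.5% DMSO; mRNA quantified by qRT-PCR, normalized to ACTB/GAPDH/POLR2A, bidirectional fit versus DMSO.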

Read-out in test [2]: ABC Transporter (ABCC3), ABCC3 (gene 8714)
As to the kind of experiment: LTEA_HepaRG_ABCC3: Life Technologies and Expression Analysis (LTEA) Assay for ABC Transporter (ABCC3) using HepaRG (AID 2283462). The method in brief: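 HepaRG cells in serum-free induction medium were exposed for 48 h in duplicate to 8-point half-log concentrations topping at 100 uM in 0.5% DMSO. ABCC3 mRNA was measured by qRT-PCR normalized to ACTB, GAPDH and POLR2A, with bidirectional fitting versus DMSO.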

Read-out in test [3]: ABC Transporter (ABCB11), ABCB11 (gene 8647)
Briefly: LTEA_HepaRG_ABCB11: Life Technologies and Expression Analysis (LTEA) Assay for ABC Transporter (ABCB11) using HepaRG (AID 2283463). The method, boiled down: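 ABCB11 transcript levels quantified by TaqMan qRT-PCR against three housekeeping genes after 48 h chemical exposure of HepaRG cultures. Concentrations up to 100 uM in half-log steps, 0.5% DMSO vehicle; both induction and suppression scored.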

Read-out in test [4]: ABC Transporter (ABCC2), ABCC2 (gene 1244)
As to the kind of experiment: LTEA_HepaRG_ABCC2: Life Technologies and Expression Analysis (LTEA) Assay for ABC Transporter (ABCC2) using HepaRG (AID 2283464). The method, boiled down:
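HepaRG cells were plated 48 h, switched to serum-free induction medium, then exposed in duplicate for 48 h to 8 concentrations (top 100 uM, half-log steps, 0.5% DMSO). ABCC2 mRNA was measured by qRT-PCR normalized to ACTB/GAPDH/POLR2A; bidirectional fitting versus DMSO.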

Read-out in test [5]: Broad substrate specificity ATP-binding cassette transporter ABCG2 (Homo sapiens) (UniProt Q9UNQ0)
Briefly: LTEA_HepaRG_ABCG2: Life Technologies and Expression Analysis (LTEA) Assay for ABC Transporter (ABCG2) using HepaRG (AID 2283465). The method in brief: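 ABCG2 transcript was quantified by TaqMan qRT-PCR against three housekeeping genes in HepaRG cells. Cells were treated in duplicate for 48 h across an 8-point half-log series up to 100 uM, with 0.5% DMSO vehicle. Gain or loss versus DMSO was fit.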

Read-out in test [6]: ATP-citrate lyase (ACLY), ACLY (gene 47)
Briefly: LTEA_HepaRG_ACLY: Life Technologies and Expression Analysis (LTEA) Assay for ATP-citrate lyase (ACLY) using HepaRG (AID 2283466). The method, boiled down: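 ACLY mRNA quantified by qRT-PCR on Fluidigm arrays against three housekeeping genes, after 48 h chemical treatment of HepaRG cells (top concentration 100 uM, half-log steps, 0.5% DMSO vehicle). Up- or down-regulation fitted relative to DMSO.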

Read-out in test [7]: Alkaline Phosphatase, Placental (ALPP) gene, ALPP (gene 250)
As to the kind of experiment: LTEA_HepaRG_ALPP: Life Technologies and Expression Analysis (LTEA) Assay for Alkaline Phosphatase, Placental (ALPP) gene using HepaRG (AID 2283468). The method, boiled down: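 Differentiated human HepaRG cells were plated and cultured 48 h, then exposed in duplicate for 48 h in serum-free induction medium to eight half-log concentrations from 100 uM in 0.5% DMSO. ALPP mRNA was measured by TaqMan qRT-PCR, normalized to ACTB, GAPDH, POLR2A.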

Read-out in test [8]: Bcl-2 (BAD) gene, BAD (gene 572)
As to the kind of experiment: LTEA_HepaRG_BAD: Life Technologies and Expression Analysis (LTEA) Assay for Bcl-2 (BAD) gene using HepaRG (AID 2283469). The method, boiled down:
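Read-out: qRT-PCR of BAD mRNA, normalized to three housekeeping genes. Human HepaRG cultures got 48 h chemical exposure in 0.5% DMSO, duplicate eight-point half-log series topping at 100 uM. Gain or loss of signal fitted versus DMSO vehicle.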

Outcome and AC50 data for 23 compounds are collected here from PubChem BioAssay (EPA / NIEHS).

Where “and” joins values, the source holds several entries; their conditions need not be identical. Equal entries are not always repeated. More than one record can exist for a structure, and the calls need not agree. Calls of active or inactive are those of the source. Rule for the calls: active = hit-call score of the fitted dose curve at least 0.9, where 1 is the maximum; inactive = score below 0.9.

Broad substrate specificity ATP-binding cassette transporter ABCG2 (Homo sapiens), sequence (Q9UNQ0 whole entry, looked up): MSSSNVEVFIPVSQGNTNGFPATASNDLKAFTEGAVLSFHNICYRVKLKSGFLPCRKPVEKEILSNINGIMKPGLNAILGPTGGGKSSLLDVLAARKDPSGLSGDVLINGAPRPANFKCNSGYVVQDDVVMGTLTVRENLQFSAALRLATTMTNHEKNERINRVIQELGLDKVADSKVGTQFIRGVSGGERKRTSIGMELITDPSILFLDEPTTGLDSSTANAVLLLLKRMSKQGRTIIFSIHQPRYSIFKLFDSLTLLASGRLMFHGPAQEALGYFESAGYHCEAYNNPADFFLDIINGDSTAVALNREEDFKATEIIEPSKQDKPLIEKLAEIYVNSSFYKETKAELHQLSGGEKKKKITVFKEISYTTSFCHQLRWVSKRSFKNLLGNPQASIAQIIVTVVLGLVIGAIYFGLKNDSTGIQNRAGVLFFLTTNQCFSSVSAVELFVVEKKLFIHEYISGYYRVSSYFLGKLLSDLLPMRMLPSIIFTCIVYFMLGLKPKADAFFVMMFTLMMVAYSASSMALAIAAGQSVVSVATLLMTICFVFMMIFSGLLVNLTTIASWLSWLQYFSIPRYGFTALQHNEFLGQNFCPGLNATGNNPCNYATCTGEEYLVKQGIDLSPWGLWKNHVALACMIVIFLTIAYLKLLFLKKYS

As to `COP(=S)(OC)Oc1ccc([N+](=O)[O-])cc1`, the result in test [1], in test [2], in test [3], in test [4], in test [5] and in test [6] was inactive. Moreover, the outcome in test [7] was inactive.
As to `CC[C@H](C)[C@H]1O[C@]2(C=C[C@@H]1C)C[C@@H]1C[C@@H](C/C=C(\C)[C@@H](O[C@H]3C[C@H](OC)[C@@H](O[C@H]4C[C@H](OC)[C@@H](O)[C@H](C)O4)[C@H](C)O3)[C@@H](C)/C=C/C=C3\CO[C@@H]4[C@H](O)C(C)=C[C@@H](C(=O)O1)[C@]34O)O2` (tested in a mixture with another compound), the AC50 in test [1] was 7.13 µM (active); in test [2], 46.5 µM (active); in test [3], 15.8 µM (active); in test [4], 30.2 µM (active); in test [5] it was 13.7 µM (active); in test [6] it was 52.2 µM (active). The AC50 in test [7] is 9.57 µM (active). For the same compound, the outcome in test [8] was inactive.
For `CNC(=O)CSP(=S)(OC)OC`, the compound was classed as inactive in test [1], in test [2], in test [3], in test [4], in test [5] and in test [6]. In test [7], the compound was called inactive.
As to `O=C(O)CCCOc1ccc(Cl)cc1Cl`, the call in test [1], in test [2], in test [3], in test [4] and in test [7] was inactive. Also, the results for the AC50 in test [5] and in test [6] were 11.6 µM (active) and 50.8 µM (active), respectively.
Turning to `O=S1OCC2C(CO1)C1(Cl)C(Cl)=C(Cl)C2(Cl)C1(Cl)Cl` (centres undefined), the compound was called inactive in test [1], in test [2], in test [4], in test [5], in test [7] and in test [8]. The results for the AC50 in test [3] and in test [6] were 50 µM (active) and 87.1 µM (active), respectively.
Turning to `OCCOc1ccccc1`, the outcome in test [1], in test [2], in test [3], in test [4], in test [5] and in test [6] was inactive. Moreover, in test [7], the compound was classed as inactive.
As for `N#CN`, the result in test [1], in test [2], in test [3], in test [4], in test [5] and in test [6] was inactive. The compound was called inactive in test [7].
For the compound `O=[N+]([O-])c1c(Cl)c(Cl)c(Cl)c(Cl)c1Cl`, the AC50 in test [1] was 60.7 µM (active). In addition, the outcome in test [2], in test [3], in test [4], in test [5], in test [6] and in test [7] was inactive.
For the compound `CC1(c2ccc(Oc3ccccc3)cc2)OC(=O)N(Nc2ccccc2)C1=O` (centres undefined), the compound was classed as inactive in test [1] and in test [2]. In addition, the AC50 was 8.3 µM (active) in test [3]; 79.3 µM (active) in test [4]; 13.2 µM (active) in test [5]; 3.66 µM (active) in test [6]; 11.2 µM (active) in test [7].
`CCc1ccc(C(=O)NN(C(=O)c2cc(C)cc(C)c2)C(C)(C)C)cc1`: the outcome in test [1], in test [2], in test [3], in test [4] and in test [6] was inactive. In addition, the AC50 in test [5] and in test [7] was 50 µM (active) in each case.
Take `C[C@H]1[C@H](c2ccc(Cl)cc2)SC(=O)N1C(=O)NC1CCCCC1`: the AC50 is 82.2 µM (active) in test [1]; 76.5 µM (active) in test [3]; 39.7 µM (active) in test [5]; 79.7 µM (active) in test [6]; 32.1 µM (active) in test [7]. Moreover, the compound was classed as inactive in test [2] and in test [4].
`COP(=O)(OC)OC=C(Cl)Cl`: the compound was called inactive in test [1], in test [2], in test [3], in test [4], in test [5] and in test [6]. The result in test [7] and in test [8] was inactive.
For the compound `Oc1ccc(Cl)cc1Cc1ccccc1`, the outcome in test [1], in test [2], in test [4], in test [5], in test [6] and in test [7] was inactive. For the same compound, the AC50 in test [3] is 93.7 µM (active) and 67 µM (active) and 80 µM (active).
Take `O=C1c2ccccc2C(=O)N1SC(Cl)(Cl)Cl`: the compound was classed as inactive in test [1], in test [2], in test [3], in test [4], in test [5] and in test [6]. In addition, the result in test [7] was inactive.
On to `CC(C)(C)C(O)/C(=C\c1ccc(Cl)cc1Cl)n1cncn1` (centres undefined), for which the AC50 in test [1] is 87.1 µM (active); in test [3], 25.1 µM (active); in test [4], 80.6 µM (active); in test [6], 88.9 µM (active); in test [7], 22 µM (active). For the same compound, the result in test [2], in test [5] and in test [8] was inactive.
`CCCN(CCC)c1c([N+](=O)[O-])cc(C(F)(F)F)cc1[N+](=O)[O-]`: the compound was classed as inactive in test [1], in test [2], in test [3], in test [4], in test [5] and in test [6]. For the same compound, in test [7], the compound was called inactive.
`COP(=S)(OC)Oc1ccc(SC)c(C)c1`: the outcome in test [1], in test [2], in test [3], in test [4], in test [6] and in test [7] was inactive. The half-maximal activity concentration (AC50) in test [5] was 31.8 µM (active).
Turning to `CCOCN(C(=O)CCl)c1c(C)cccc1CC`, the figures for the AC50 in test [1] and in test [3] were 75.5 µM (active) and 82.5 µM (active), respectively. Besides, the compound was classed as inactive in test [2], in test [4], in test [5], in test [6] and in test [7].
For `CC1(C)C(C=C(Cl)Cl)C1C(=O)OC(C#N)c1ccc(F)c(Oc2ccccc2)c1` (centres undefined), the outcome in test [1], in test [2], in test [3], in test [6] and in test [7] was inactive. In addition, the figures for the AC50 in test [4] and in test [5] were 50 µM (active) and 21.4 µM (active), respectively.
As to `O=C(O)C(F)(F)C(F)(F)C(F)(F)C(F)(F)C(F)(F)C(F)(F)C(F)(F)F`, the compound was called inactive in test [1], in test [2], in test [3], in test [4], in test [5] and in test [6]. Besides, in test [7], the compound was called inactive. Besides, in test [7], the AC50 is 9.92 µM (active).
For the compound `Clc1ccccc1-c1nnc(-c2ccccc2Cl)nn1`, the compound was classed as inactive in test [1], in test [2], in test [3], in test [6] and in test [7]. Also, in test [5], the AC50 was 5.64 µM (active).
As to `O=C(NC(=O)c1c(F)cccc1F)Nc1ccc(OC(F)(F)C(F)OC(F)(F)F)c(Cl)c1` (centres undefined), the compound was called inactive in test [1], in test [2], in test [3], in test [4], in test [5] and in test [7]. Also, the AC50 in test [6] was 25 µM (active).
Regarding `CCC(C)(NC(=O)c1cc(Cl)c(C)c(Cl)c1)C(=O)CCl` (centres undefined), the call in test [1], in test [6] and in test [7] was inactive. Moreover, the figures for the AC50 in test [2], in test [4] and in test [5] were 65.3 µM (active), 89 µM (active) and 12.2 µM (active), respectively.
